For orientation: inhibition means the drop in the measured response relative to a control, in per cent.

Among all 320,000 compounds or so, about 1,300 (0.41%) were called active. Not shown: some 3% with an inconclusive outcome. The rule behind the calls is not given here. Only a sample is shown. Results with a measured potency or affinity are listed apart.

This assay in a line: growth inhibition of non-replicating M. tuberculosis (AID 488890).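 Note: plate controls were DMSO cells for no effect and high antibiotic wells for full effect.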 Particulars: Mycobacterium tuberculosis non-replicating, at 25 µM, stronger effect = higher value.
For the compound `CCOc1ccccc1N1CCN(C(=O)c2cc[n+]([O-])cc2)CC1`, the inhibition was found to be 15.7%.
`CC(=O)Nc1ccc(S(=O)(=O)NCCc2csc(C)n2)cc1`: the inhibition is -0.23%.
To `Cc1ccccc1OCCCC(=O)NCc1ccco1` belongs 15.7%; to `C/C(=N\Nc1nc2ccccc2[nH]1)c1ccccn1`, 78.5%; to `O=C(Nc1nc2ccccc2[nH]1)c1cc2ccccc2o1`, 34.8%.
In the case of `CCOc1ncccc1C(=O)OCc1ccc([N+](=O)[O-])cc1` it was 57.5%; in that of `CCn1c(N2CCN(C(=S)NC)CC2)nc2ccccc21`, -6.07%.
To `CC(C1CC1)N(Cc1ccccc1)C(=S)Nc1cccc(C(F)(F)F)c1` (configuration not stated) belongs 66.8%; to `Cc1ccc2c(c1)N=C(c1ccc(Cl)cc1)CO2`, 29%; to `COc1ccc(C2=Nc3cc(C)ccc3OC2)cc1`, 23.2%.
Turning to `Clc1ccc(C2=Nc3cc(Cl)ccc3OC2)cc1`, the inhibition was determined as 15.6%.
With `Cc1ccc2c(c1)N=C(c1ccc(F)cc1)CO2`, the inhibition is 30.4%.
In the case of `Cc1cc(=O)[nH]c(SCC(=O)N2CCC(Cc3ccccc3)CC2)n1` it was 0.43%.
For the compound `CCN(C(=O)c1cc2cc3ccc(C)cc3nc2o1)c1ccc(OC)cc1`, the inhibition was 75.9%.
To `CS(=O)(=O)N1CCC(C(=O)N2CCN(c3ccc(F)cc3)CC2)CC1` belongs -0.02%.
To `O=C(NCC(=O)N1CCc2ccccc2C1)c1ccc(Cl)cc1Cl` belongs 7.88%; to `O=C(c1cc([N+](=O)[O-])ccc1Cl)N1CCc2ccccc21`, 43%; to `O=C(c1cc([N+](=O)[O-])ccc1N1CCCCC1)N1CCc2ccccc21`, 21%.
In the case of `C/C(CC(=O)Nc1ccc(Cl)cc1Cl)=N\NC(=O)c1ccco1` it was 62.2%.
In the case of `Cc1c2ccccc2nc2c(F)c(NC(C)C)c(F)c(F)c12`, the inhibition worked out at 25.6%.
To `Cc1c2ccccc2nc2c(F)c(N(C)C)c(F)c(F)c12` belongs 67.8%; to `CCCn1c(NC(=O)c2cccc(S(=O)(=O)N3CCCC3)c2)nc2ccccc21`, 12.3%.
In the case of `Cc1[nH][nH]c(=O)c1N=Nc1ccccc1Cl` it was 2.18%.
To `Cc1[nH]n(S(=O)(=O)c2ccccc2)c(=O)c1N=Nc1cccc(Cl)c1` belongs 70.6%; to `C#CCOCCOCCOCCNc1nc(N2CCN(C(=O)[C@H](CCC(=O)O)n3cc([C@@H](N)[C@H](C)CC)nn3)CC2)nc(N2CCN(C(=O)[C@H](CCCCN)n3cc([C@@H](N)CC(N)=O)nn3)CC2)n1`, -0.95%; to `CCOC(=O)Cn1c(=O)cc(C)c2cccc(C)c21`, 78.8%.
Consider `Cc1cccc2c(=O)c(Br)c(C)n(Cc3ccccc3)c12`, for which the inhibition is -19.5%.
Take `CC(NC(=S)NC(=O)c1ccccc1)c1ccccc1` (configuration not stated): the inhibition stood at 38.7%.
As to `COc1ccc(OC)c(C2Nc3ccccc3NC3=C2C(=O)CC(C)(C)C3)c1` (configuration not stated), the inhibition worked out at 3.61%.
In the case of `Cc1ccc(C)c(NC(=O)CN(C)C(=O)C2=NNC(=O)CC2)c1` it was 10.7%.
For `NS(=O)(=O)c1ccc(NC(=O)COC(=O)c2cc(Cl)ccc2[N+](=O)[O-])cc1`, the inhibition is 16.2%.
To `CC(C)(C)NC(=O)COC(=O)c1cc(Cl)ccc1[N+](=O)[O-]` belongs 70.2%; to `O=C(C1=C(O)C(=O)N(CCCn2ccnc2)C1c1ccc(F)cc1)c1ccco1` (configuration not stated), 1.68%.
Turning to `CC(C)(C)NS(=O)(=O)c1ccc(NC(=O)C2CC(=O)N(CCc3ccc(F)cc3)C2)cc1` (configuration not stated), the inhibition was determined as 6.94%.
Consider `COc1ccc(CCN2CC(C(=O)NCC3(O)CCCCC3)CCC2=O)cc1` (configuration not stated), for which the inhibition was -4.96%.
To `Cc1cc(N2CCN(c3ccccc3)CC2)nc(NCc2ccccc2)n1` belongs 36.7%; to `Cc1cc(Nc2ccccc2)nc(NCc2ccccc2)n1`, 69.7%; to `Cc1cc(N2CCOCC2)nc(NCc2ccccc2)n1`, 15.7%.
In the case of `Cc1cc(OC2CCCCC2)nc(NCc2ccccc2)n1` it was 29.8%; in that of `Cc1ccc(SCCC(=O)OCC(=O)Nc2ccc(C(N)=O)cc2)cc1`, -4.28%; in that of `COc1cc(S(=O)(=O)Nc2ccncc2)ccc1F`, -1.45%.
In the case of `COc1cccc(Nc2nc3cc(OC)ccc3cc2C#N)c1` it was 2.07%; in that of `O=C(Nc1nn[nH]n1)c1cc(-c2ccc(Cl)c(Cl)c2Cl)nc2ccccc12`, 28.1%.
On to `Cc1cc2[nH]c(=O)c(=O)[nH]c2cc1S(=O)(=O)N(C)C1CCCCC1`, for which the inhibition was 13.6%.
To `O=C(O)CN1C(=O)CSC1=S` belongs -1.21%.
In the case of `CC(C)OC(=O)CCCN1C(=O)c2ccc(N)cc2C1=O` it was -10.2%; in that of `COC(=O)C1=C(C)NC(C)=C(C(=O)OC)C1C(=O)OC1CCCCC1=O` (configuration not stated), -9.56%.
To `CCOC(=O)C1CCN(CC(=O)Nc2c(C(=O)OC)[nH]c3cccc(C)c23)CC1` belongs 2.06%; to `CCOC(=O)N1c2ccccc2Sc2ccccc21`, 11.9%.
Regarding `CC(=O)NCC(=O)OCC(=O)N1c2ccccc2Sc2ccccc21`, the inhibition came out at 15.6%.
In the case of `COc1cccc(CN(C)C(=O)Cc2c[nH]c3ccccc23)c1OC` it was 5.31%.
In the case of `CCOC(=O)C1=C(COC(=O)c2ccc(C)s2)NC(=O)NC1C` (configuration not stated) it was 11.3%; in that of `CCS(=O)(=O)N1N=C(c2cccc(NS(C)(=O)=O)c2)CC1c1ccccc1` (configuration not stated), 36.4%; in that of `Cc1nn(-c2nc3ccccc3[nH]2)c(=O)c2ccccc12`, 34%.
To `Cc1nn(-c2nc3ccccc3s2)c(N)c1-c1ccc(Cl)cc1` belongs -4.69%; to `CCC(=O)c1ccc(OCC(=O)OCC(=O)c2cc(C)n(CC3CCCO3)c2C)cc1` (configuration not stated), 70.2%; to `Cc1cc(C(=O)COC(=O)COc2ccc(C#N)cc2)c(C)n1C1CC1`, 47%.
With `CC(C)c1ccc(NC(=O)C2CCCN2S(=O)(=O)c2ccccc2F)cc1` (configuration not stated), the inhibition is -6.6%.
In the case of `O=c1[nH]c(O)c(C=Nc2ccc(F)c(Cl)c2)c(=O)[nH]1` it was 4.76%.
In the case of `CC1=Nc2ccccc2/C1=C/c1c(O)[nH]c(=O)[nH]c1=O` it was 1.63%; in that of `O=C(Nc1cccc(Cl)c1)c1nc[nH]c1C(=O)NCc1ccccc1`, 78.3%; in that of `CCCNC(=O)N1CCC(Cc2ccccc2)CC1`, 67.7%.
To `Cc1cc(C(=O)N2CCC(Cc3ccccc3)CC2)c(C)o1` belongs 15.3%.
Take `CCOCC(=O)N1CCC(Cc2ccccc2)CC1`: the inhibition came out at 47.1%.
To `O=C(c1cccs1)N1CCC(Cc2ccccc2)CC1` belongs 11.9%; to `O=C(O)CCCC(=O)N1CCN(c2ncccn2)CC1`, -16.3%; to `COc1ccc(-n2cc(C(=O)c3cc4ccccc4oc3=O)c(C(C)=O)n2)cc1`, 19.3%.
Turning to `COc1ccc(CCNC(=O)c2cccc(S(=O)(=O)N3CCOCC3)c2)cc1OC`, the inhibition was determined as 16%.
As for `O=C(Cc1ccc(Cl)c(Cl)c1)OCC(=O)c1ccc[nH]1`, the inhibition stood at 70.6%.
To `O=C(COC(=O)c1nc(Cl)ccc1Cl)c1ccc[nH]1` belongs 4.28%; to `O=C(Cc1ccc(Br)cc1)OCC(=O)c1ccc[nH]1`, 79.4%.
To `O=C(COC(=O)c1ccc[nH]c1=O)c1ccc(Cl)s1` belongs 21.8%; to `CC(=O)N1c2ccc(S(=O)(=O)NCC3CCC(C(=O)NCc4ccccc4)CC3)cc2CC1C` (configuration not stated), 14.7%.
To `COc1ccc(CC2C(=O)N(C)C(=O)N(C)C2=O)c(OC)c1` belongs -3.03%; to `O=C/C(=C\Nc1ccc(Cl)cn1)c1nc2cc(Cl)ccc2o1`, 58.2%; to `CC(Oc1ccc2cc(-c3ccccc3)c(=O)oc2c1)C(=O)NCC1CCC(C(=O)O)CC1` (configuration not stated), 4.91%.
As to `COc1ccc(-c2cc3ccc(OCC(N)=O)cc3oc2=O)cc1OC`, the inhibition was 17.8%.
In the case of `CC(=O)COc1ccc2c(-c3cccc([N+](=O)[O-])c3)cc(=O)oc2c1` it was -17.4%; in that of `COc1ccc(-c2cc3ccc(OC(C)C(=O)O)cc3oc2=O)cc1` (configuration not stated), -4.62%; in that of `COc1ccc(-c2cc(=O)oc3cc(OCC(C)=O)ccc23)cc1`, 36.8%.
In the case of `COC(=O)C(C)Oc1ccc2c(-c3cccc([N+](=O)[O-])c3)cc(=O)oc2c1` (configuration not stated) it was 67.4%; in that of `COc1ccc(-c2cc3ccc(OCC(C)=O)cc3oc2=O)cc1`, 15.4%.
To `COc1ccc(-c2cc(=O)oc3cc(OCC(=O)N(C)C)ccc23)cc1` belongs -18.8%; to `NS(=O)(=O)c1ccc(CCNC(=O)c2cccc(S(=O)(=O)N3CCCC3)c2)cc1`, 17.3%.
Regarding `S=c1[nH]nc(C2CCCCC2)n1/N=C/c1cccc(Br)c1`, the inhibition is -5.05%.
To `O=C(c1ccco1)N1CCN(S(=O)(=O)c2ccc(Cl)cc2)CC1` belongs -7.62%.
To `COCCCNC(=O)Nc1ccc(F)cc1F` belongs -3.58%; to `NC(=O)COc1cc2oc(=O)c3c(c2cc1Cl)CCCC3`, -1.26%.
In the case of `CCN(CC)C(=O)c1sc(N)c(C(=O)OC(C)C)c1C` it was 29.4%.
Consider `O=C(O)C1CC=CCC1C(=O)c1ccccc1` (configuration not stated), for which the inhibition is -2.95%.
`O=c1cccccc1NN=C1CCCCCC1`: the inhibition was found to be 15.8%.
Turning to `CCOC(=O)c1sc(NC(=O)CSc2n[nH]c(C)n2)nc1C`, the inhibition is 23.3%.
In the case of `CC(=C/c1ccco1)/C=N/NC(=O)c1ccncc1` it was 52.5%.
To `C/C(=N\Nc1nc(-c2ccccc2O)nc2ccccc12)c1ccccc1` belongs 7.99%; to `CC(C)CCC(C(=O)O)C(C)CC(=O)Nc1ccn(-c2ccccc2)n1` (configuration not stated), -10%.
To `CSCCC(NC(=O)COc1ccccc1)C(=O)N(C)Cc1cccc(F)c1` (configuration not stated) belongs 23.5%; to `CCN(CC)C(=O)COc1ccc2c(-c3ccccc3)cc(=O)oc2c1`, -10%.
On to `O=C(O)COc1ccc2c(-c3ccccc3)cc(=O)oc2c1`, for which the inhibition was -4.18%.
In the case of `Cc1ccc(NC(=O)CN(C)C(=O)CSc2ccccc2F)cc1` it was 1.97%; in that of `COc1ccc(C(CNC(=O)c2c(C)nn(Cc3ccccc3)c2Cl)N2CCOCC2)cc1` (configuration not stated), 11.7%.
In the case of `O=C(COc1ccccc1)NCC(=O)NC1CCCCC1` it was 3.74%.
For the compound `COc1ccc(OCCC(=O)OCC(=O)NC2CCCCCCC2)cc1`, the inhibition is 42.5%.
In the case of `O=C(COc1ccc(C(=O)c2ccccc2)cc1)NC1CCCCCC1` it was 55.6%; in that of `COc1ccc(OCCC(=O)OCC(=O)NC2CCCCC2)cc1`, 39.1%.
To `CCOc1ccc(CCNC(=O)CCc2nnc3ccc(N4CCCCC4)nn23)cc1OCC` belongs 20.8%; to `Cc1cccc[n+]1C1C(c2ccccc2)C(C#N)=C(C(=C=[N-])C#N)NC1(O)C1CC1` (configuration not stated), 17.4%.
To `COC(=O)c1ccc(CN2CCN(C3CCCCC3)C(CCO)C2)cc1` (configuration not stated) belongs -2.17%; to `CCOC(=O)[C@@H]1[C@H]2COc3ccc(Br)cc3[C@H]2N2C(=O)N(c3ccc(C(F)(F)F)cc3)C(=O)[C@]12C`, 37.9%; to `O=C(c1ccc(Cl)s1)N1CCCC1`, 31%.
On to `O=C(c1ccc(Br)s1)N1CCCC1`, for which the inhibition was 46.3%.
For the compound `Cc1ccc(NC(=O)CCC(=O)Nc2nnc(C3CCCCC3)s2)cc1`, the inhibition was -1.2%.
To `NC(=NCCc1ccccc1)NS(=O)(=O)c1ccc2ccccc2c1` belongs 51.5%.

The record behind these values is PubChem BioAssay AID488890 (Southern Research Specialized Biocontainment Screening …, 2010).
